Compounds without any hit were thinned out: in the full panel of roughly 79,000, 15% have a hit. A number with no mark means an inactive call. Active and inactive are the calls of the source. No stated cut-off is given here; in the data, active means growth inhibition above about 70%; inactive means the rest.

Among the data in PubChem BioAssay (NCI) are growth inhibition values, retold here.

The experiment is described as follows: NCI Yeast Anticancer Drug Screen. Data for the cln2 rad14 strain (AID 165).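 Further: 0% = growth equal to vehicle treated cultures.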 The conditions noted are these: S. cerevisiae cln2 rad14 strain, stronger effect = higher value. The protocol:
Growth inhibition of yeast strains with defined genetic alterations is measured as a screen for potential anti-cancer activity. Selected strains with alterations in DNA damage repair or cell cycle control were exposed to compounds and growth inhibition was measured relative to vehicle treated controls. The strain used in this assay is cln2 rad14

Setting [1] is: at 5.0 µM (retest, dose inferred, filed as 0.5).
[2] abbreviates: at 50.0 µM (retest, dose inferred, filed as 5.0).

`CC(C)c1ccc(C2NC(=S)NC3=C2c2ccccc2C3=O)cc1` (configuration not stated): the growth inhibition is -9% under setting [1], 26% under setting [2] and 66.8% (at 50.0 µM).

As to `O=C(O)/C=C\C(=O)NNc1ccc(Br)cc1`, the growth inhibition under setting [1] is 15%, the growth inhibition under setting [2] is 97% (active) and the growth inhibition (at 50.0 µM) is 97.3% (active).

Take `NCC(O)CSCc1ccc(Cl)cc1` (configuration not stated): the growth inhibition is -7% under setting [1], 10% under setting [2] and 86.5% (active) (at 50.0 µM).

For `Cc1nc2ccc(NCCN(C)C)c3c(=O)c4ccccc4n1c23`, the growth inhibition under setting [1] was 10%, the growth inhibition under setting [2] is 25% and the growth inhibition (at 50.0 µM) was 10.2%.

Consider `CC(=O)CC[N+](C)(C)C`, for which the growth inhibition by setting is: under setting [1], 25%; under setting [2], 30%; (at 50.0 µM) -41.7%.

With `Cc1c(N=Nc2ccc(Cl)cc2)c(C)n(C2OC(CO)C(O)C(O)C2O)c(=S)c1C#N` (configuration not stated), the growth inhibition was 44% under setting [1], 52% under setting [2] and 59.5% (at 50.0 µM).

For `O=C(O)[C@H]1[C@@H](C2CCCCC2)O[C@@H](C2CCCCC2)O[C@H]1C(F)(F)F`, the growth inhibition under setting [1] is -11%, the growth inhibition under setting [2] was -8% and the growth inhibition (at 50.0 µM) is 87.3% (active).

With `CCc1nc2ccc(N=Nc3c(O)ccc4ccccc34)cc2[nH]1`, the growth inhibition under setting [1] was 9%, the growth inhibition under setting [2] was 41% and the growth inhibition (at 50.0 µM) is 91.9% (active).

For the compound `CNc1ccc2[nH]c3ccccc3c2c1`, the growth inhibition under setting [1] was -14%, the growth inhibition under setting [2] is 20% and the growth inhibition (at 50.0 µM) is 15.2%.

In the case of `Nc1nc(Nc2ccccc2)nc(Nc2ccccc2)n1`, the growth inhibition is -4% under setting [1], 8% under setting [2] and 81.2% (active) (at 50.0 µM).

With `O=C1C(C(O)(C(F)(F)F)C(F)(F)F)CCC1C(O)(C(F)(F)F)C(F)(F)F` (configuration not stated), the growth inhibition by setting is: under setting [1], 83% (active); under setting [2], 46%; (at 50.0 µM) 14.2%.

Take `CN(C)CCC(=O)c1c[nH]c2ccccc12`: the growth inhibition was 77% (active) under setting [1], 36% under setting [2] and 31.1% (at 50.0 µM).

On to `COc1ccc(/C=C2\CCc3ccccc3C2=O)cc1OC`, for which the growth inhibition was 23% under setting [1], 48% under setting [2] and 60.9% (at 50.0 µM).

Take `N=c1oc2ccccc2cc1-c1nc2ccccc2[nH]1`: the growth inhibition reads like this: under setting [1], 5%; under setting [2], 27%; (at 50.0 µM) 28.3%.
